Assay outcomes from PubChem.
In the library only some 3.5% were active in any assay of this set; here they are far more common.
GPR151 activ = activators of human GPR151, primary screen, cell-based, PathHunter beta-arrestin, luminescence; AID 1508602, 2020; PathHunter beta-arrestin GPR151 cells; G-protein coupled receptor 151 (Homo sapiens), Q8TDV0; activation, % at 11.2 µM; 1% of 650,000 active; in the data active = activation above about 4.9%;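 note: 0% = median of compound wells and 100% = cells with positive control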
TEAD-YAP inh = TEAD-YAP interaction inhibition, primary screen, TEAD-YAP interaction inhibitor project, luminescence, HEK-TIYL cells | TEAD-Gal4/YAP UAS-luciferase luminescence | inhibition, % at 9.12 µM | 1.4% of 640,000 active; in the data active = inhibition above about 32%;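 note: 0% = median of test compound wells and 100% = reference inhibitor wells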
FBW7 activator = FBW7 E3 ligase activators, primary screen, biochemical, AlphaScreen, human; normalized activity (activation), % at 26.1 µM; 0.13% of 650,000 active; AlphaScreen FBW7–phospho-cyclin E peptide binding, activator screen; in the data active = normalized activity above about 1.9%;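 note: purified mutant Fbw7 with reduced substrate affinity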
Target sequence (Q969H0 whole entry, looked up): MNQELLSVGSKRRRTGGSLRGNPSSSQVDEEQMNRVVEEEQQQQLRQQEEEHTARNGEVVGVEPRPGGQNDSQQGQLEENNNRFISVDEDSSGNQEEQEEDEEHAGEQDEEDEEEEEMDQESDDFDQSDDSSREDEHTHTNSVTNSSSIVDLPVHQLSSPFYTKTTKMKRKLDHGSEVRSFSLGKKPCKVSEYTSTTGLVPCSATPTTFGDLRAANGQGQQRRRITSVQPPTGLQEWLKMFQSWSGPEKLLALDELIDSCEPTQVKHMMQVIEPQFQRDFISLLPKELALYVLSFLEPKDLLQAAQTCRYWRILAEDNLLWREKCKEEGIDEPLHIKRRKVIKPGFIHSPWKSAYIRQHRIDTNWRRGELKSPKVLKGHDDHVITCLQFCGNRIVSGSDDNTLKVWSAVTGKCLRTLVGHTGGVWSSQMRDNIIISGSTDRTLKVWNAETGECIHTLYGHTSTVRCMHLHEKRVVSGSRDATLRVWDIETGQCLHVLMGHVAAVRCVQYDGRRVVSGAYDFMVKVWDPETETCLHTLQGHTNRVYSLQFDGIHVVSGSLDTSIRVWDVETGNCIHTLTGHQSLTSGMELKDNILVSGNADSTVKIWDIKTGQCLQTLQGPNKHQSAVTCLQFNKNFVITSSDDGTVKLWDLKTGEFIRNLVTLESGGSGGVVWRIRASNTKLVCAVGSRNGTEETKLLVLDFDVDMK
MITF inh = MITF inhibitors, primary screen, biochemical, AlphaScreen, human | AlphaScreen MITF homodimerization, bead proximity signal | inhibition, % at 2.6 µM | AID 1259374, 2018 | 0.91% of 650,000 active; in the data active = inhibition above about 50%;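 note: 0% = vehicle wells with protein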
MITF inh conf = MITF inhibitors, retest of hits, confirmation, biochemical, AlphaScreen, triplicate | 16% of 4,700 active | AID 1259372, 2018 | AlphaScreen MITF homodimerization, biotin/His-MITF beads | inhibition, % at 2.6 µM | shares compounds with MITF inh;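 active = inhibition above a cutoff derived from the DMSO control wells, cut at about 28% in these data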;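 note: 0% = MITF dimer wells with DMSO only; inhibitors lower the bead chemiluminescence by keeping MITF from dimerizing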
AS interf DR = AlphaScreen optical interference compounds, dose response, counter-screen, biochemical, HTS; AlphaScreen optical interference counterscreen, cell-free; AID 1259373, 2018; IC50, µM; 6% of 480 active; shares compounds with MITF inh; call rule not given here
AS interf ctr = AlphaScreen optical interference compounds, counter-screen for MITF inhibitor project, biochemical, triplicate; LysRS AlphaScreen counterscreen, signal interference; shares compounds with MITF inh; AID 1259376, 2018; 7.6% of 4,700 active; inhibition, % at 2.6 µM;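 active = inhibition above a cutoff derived from the DMSO control wells, cut at about 30% in these data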
An asterisk follows results filed as active; / = no result shown; ! = not active in a repeat.

SMILES	GPR151 activ	TEAD-YAP inh	FBW7 activator	MITF inh	MITF inh conf	AS interf ctr	others
C=CCOc1ccc(/C(O)=C2\C(=O)C(=O)N(c3nc(C)c(C(=O)OC)s3)C2c2ccc(Cl)cc2)cc1C (centres undefined)	-0.1	-1.4	0.0	-2.3	/	/
COc1ccccc1NC(=O)CN1CCN(Cc2nc3ccccc3n2C)CC1	-1.0	-8.5	-0.7	67.2*	9.5	13.9
COc1ccccc1CNCC(=O)c1ccc(OC)c(OC)c1	-0.4	1.7	-0.2	68.4*	-5.9	0.2
Ic1ccc(OCCNC2CCCC2)cc1	-0.8	12.3	0.1	59.2*	-19.0	-3.4
O=C(c1ccc2nc(-c3cccs3)c(-c3cccs3)nc2c1)N1CCN(c2ccc(Cl)cc2)CC1	1.6	8.1	0.6	-0.5	/	/
O=C(Nc1cccc(-c2nc3ccccc3s2)c1)c1ccccc1[N+](=O)[O-]	1.1	-33.0	-0.3	-3.2	/	/
O=C1CCCN1CCn1cnc2c(NCCc3ccc(O)cc3)nc(-c3csc4ccccc34)nc21	-1.7	4.8	-0.1	-11.2	/	/
CCCn1cc(SCC(=O)Nc2ccc(OCC)cc2)c2ccccc21	0.1	20.5	0.0	-10.7	/	/
CCc1c(C)nc2cc(-c3ccc(OC)c(OC)c3)nn2c1NCCO	0.0	-28.9	-0.1	-2.4	/	/
Cc1c(Cl)ccc2c1NC(=O)C2(O)N1CCCC(C)C1 (centres undefined)	0.1	-3.9	-0.1	-6.8	/	/
O=C1CCCN1CCn1cnc2c(NCc3nc4ccccc4[nH]3)nc(Nc3ccccc3)nc21	-1.0	10.3	0.2	52.1*	1.0	7.8
CCc1cccc(NC(=S)N(CCN2CCOCC2)C2CCN(C(C)=O)CC2)c1	0.0	-10.1	0.1	6.8	/	/
O=C(NCC1CCCO1)C(=O)Nc1nccs1 (centres undefined)	1.9	-5.6	0.0	98.8*	-4.4	-1.3
CCOc1ccc(CN2CCN(Cc3ccc(OC)c(OC)c3)CC2)cc1	2.4	25.5	-0.2	47.4	/	/
Cc1ccc(OCCCCN2CC(C)OC(C)C2)c([N+](=O)[O-])c1 (centres undefined)	2.9	4.3	0.0	62.6*	-9.1	-4.8
Cc1nc(NCCCN2CCOCC2)c2cc(-c3ccccc3)sc2n1	-0.4	-13.2	0.0	55.2*	6.1	6.4
CN(C)CCN(C(=O)OCc1ccccc1)c1cc(-c2cn[nH]c2)ccc1NC(=O)OCc1ccccc1	1.2	-1.3	0.8	57.5*	56.0*	-11.7	AS interf DR=>6.48
O=C(O)c1ccc(Br)c(S(=O)(=O)N2CCCCCC2)c1	0.0	-0.4	0.0	-7.6	/	/
COc1ccc(CN2CCN(Cc3ccco3)CC2)cc1OCc1ccccc1	-0.2	1.0	-0.1	59.7*	8.0	7.7
O=C(Cn1ncn2cccc2c1=O)N1CCc2ccccc2C1	-0.4	6.8	0.2	66.4*	67.0*	9.1	AS interf DR=>6.48
CCc1ccc(CN2CCN(Cc3cc(OC)c(OC)cc3OC)CC2)cc1	-1.0	5.3	-0.2	63.4*	-4.3	4.7
Cc1sc2ncnc(NCC(c3ccco3)N(C)C)c2c1C (centres undefined)	-1.1	-9.2	0.2	61.7*	13.0	13.6
C=COCCCNc1ncnc2sc(-c3ccccc3)cc12	-1.2	5.7	-0.1	60.9*	6.7	8.4
CCOC(=O)c1cc2cccc(NS(=O)(=O)c3cccs3)c2[nH]1	-2.2	4.1	0.1	6.3	/	/
CCCC(=O)Nc1nnc(S(=O)(=O)N(CC)c2ccc(Cl)cc2)s1	-0.5	10.9	-0.1	6.1	/	/
SMILES	GPR151 activ	TEAD-YAP inh	FBW7 activator	MITF inh	MITF inh conf	AS interf ctr	others
O=C(CC1C(=O)NCCN1Cc1ccc2ccccc2c1)NC1CCOCC1 (centres undefined)	0.2	9.6	-0.1	6.9	/	/
CCC1CN(CC(=O)NCCc2cn3ccccc3n2)Cc2ccc(Cl)cc2O1 (centres undefined)	0.6	-12.6	0.2	-1.1	/	/
Cc1ccc(C(C)C)cc1OCCCCn1ccnc1	2.2	1.5	-0.2	53.5*	8.4	7.7
Cc1cc(N)c(O)c2ncccc12	0.0	5.9	-0.4	81.0*	103.9*	100.6*
Cc1cc(C)cc(N=C2NC(=O)/C(=C\c3cc(C)n(-c4cccc([N+](=O)[O-])c4)c3C)S2)c1	0.6	10.9	-0.3	2.3	/	/
CC1CN(C2CCN(Cc3ccccc3[N+](=O)[O-])CC2)CC(C)O1 (centres undefined)	1.0	6.4	-0.1	65.9*	-2.6	3.2
CCOc1ccc(NC(=O)COC(=O)C2CC(=O)N(c3ccc(C)cc3)C2)cc1 (centres undefined)	-0.9	9.3	0.1	7.4	/	/
CN1CCC(NCc2cccc(F)c2)CC1	-0.6	-14.8	0.1	9.4	/	/
COc1ccc(C(=O)NC(=S)N2CCN(c3ccc([N+](=O)[O-])cc3)CC2)cc1	0.2	-1.0	0.2	17.4	/	/
CCOc1ccc(CCNC(=O)C2CCCN(c3nc4ccccc4o3)C2)cc1OCC (centres undefined)	-0.3	-0.1	0.0	3.8	/	/
CCCCn1c(CNC(=O)c2ccc(C)c(C)c2)nnc1SC(C)C(=O)Nc1sc2c(c1C(=O)OCC)CCC2 (centres undefined)	-2.0	12.6	0.4	6.2	/	/
C/C(=N\Nc1ccc(S(=O)(=O)O)cc1)c1cccc(Br)c1	-0.1	-7.2	-0.5	56.3*	38.5*	12.4	AS interf DR=>6.48
Cc1ccc(C23CC4CC(CC(C4)C2)C3)cc1[N+](=O)[O-]	1.2	-4.5	-0.3	54.2*	4.5	12.8
CC(=O)CCc1ccc(OCCCN2CCN(Cc3ccccc3)CC2)cc1	0.2	1.0	-0.1	59.3*	9.4	5.6
COc1cc(CN2CCN(CC3CC4C=CC3C4)CC2)cc(OC)c1O (centres undefined)	-0.9	-8.3	0.0	66.4*	9.2	27.0
COc1ccc(C(=O)Nn2c(-c3ccccc3F)nc3ccccc3c2=O)cc1OC	0.8	5.2	0.2	1.4	/	/
Cc1cccc(N(CCO)C(=S)Nc2ccccc2)c1	-0.7	-9.6	-0.1	-8.2	/	/
Cc1ccc(C(C)C)cc1OCCOCCN1CCCC1	-2.1	4.4	0.2	54.0*	-4.8	-14.0
Cc1ccc(N2C(=O)c3cccc4c(N5CCCCC5)ccc(c34)C2=O)c2cccnc12	2.1	5.9	0.2	4.3	/	/
C[C@@H](OCc1ccccc1)[C@@H]1NC(=O)[C@H]2CNCCN2C1=O	0.4	-0.3	0.3	7.0	/	/
CN1CCN(CCOc2ccc(C=O)cc2)CC1	-0.9	-43.8	-0.4	74.2*	6.1	14.2
COCCNC(=O)CCCCn1c(=S)[nH]c2c([nH]c3ccc(OC)cc32)c1=O	-0.7	4.0	0.6	51.5*	-8.0	40.9*
